Experimental findings from PubChem BioAssay (NCATS) are described below.

Inconclusive results are not listed. A structure can be active in one record and inactive in another. Values without a mark were called inactive. Active and inactive are the calls of the source. Calls follow the shape of the dose curve; as a rule, active = well fitted curve in the direction sought with a large enough effect; inconclusive = small, poorly fitted or top-dose-only effect, or another doubt; inactive = no such curve, though single readings can be large; an effect the other way counts as inactive or inconclusive.

Test [1] relates to HaCat. Briefly: Cytotoxic Profiling of Annotated Libraries Using Quantitative High-Throughput Screening (AID 1296008). Also: nearly all actives have a fitted effect of over 60% in size. Also: potency is read from the fitted curve at half-maximal effect. The note with it: Five cell lines viability, CellTiter-Glo ATP luminescence, 48-72 h; max response: hits give low values. In outline:
(§1)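 Cells exposed to compounds for 48 or 72 hr at 37 degrees Celsius. Viability read as ATP-coupled luminescence with CellTiter-Glo after 10 min at room temperature.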

Another test concerns KB-3-1. Described as above. Particulars: Five cell lines viability, CellTiter-Glo ATP luminescence, 48-72 h; max response: hits give low values. The gist of the method:
as §1
(Cellular ATP, detected with luciferase, serves as a proxy for viable cell number.)

The subject of test [2] is NIH3T3. The test is described as above. Particulars: Five cell lines viability, CellTiter-Glo ATP luminescence, 48-72 h; max response: hits give low values. The gist of the method:
as §1

The test system of test [3] is HACAT. As to the kind of experiment: qHTS assay to identify novel small-molecules to repurpose for Merkel cell carcinoma treatment (AID 1296009). Also: nearly all actives have a fitted effect of over 60% in size. Also: potency is read from the fitted curve at half-maximal effect. The note with it: MCC and control cell lines, CellTiter-Glo viability, 72 h; series mostly up to 44.8 µM. In outline: (§2)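 CellTiter-Glo luminescence after 72 hr compound exposure at 37 degree celsius gave cell viability. Libraries NPC and MIPE were run as 8- and 11-point dose responses; RLUs normalized to DMSO (negative) and no-cell (cytotoxicity) controls.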

For the next test, the system named is MCC-13. Described as above. The note with it: MCC and control cell lines, CellTiter-Glo viability, 72 h; series mostly up to 46 µM. In outline:
as §2

For a further test, the system named is MCC-26. The description is as above. The note with it: MCC and control cell lines, CellTiter-Glo viability, 72 h; series mostly up to 46 µM. In outline:
as §2

For the next test, the system named is MKL-1. The test is described as above. Particulars: MCC and control cell lines, CellTiter-Glo viability, 72 h; series mostly up to 46 µM. In outline: as §2
A further test relates to MKL-2. The description is as above. Particulars: MCC and control cell lines, CellTiter-Glo viability, 72 h; series mostly up to 46 µM. In outline:
as §2

Test [4] concerns NIH3T3. The test is described as above. Particulars: MCC and control cell lines, CellTiter-Glo viability, 72 h; at 44.8 µM (top of the series) unless noted. The gist of the method:
as §2

Another test has as its system UISO. The test is described as above. Particulars: MCC and control cell lines, CellTiter-Glo viability, 72 h; series mostly up to 46 µM. In outline: as §2
Another test relates to WaGa. The test is described as above. Particulars: MCC and control cell lines, CellTiter-Glo viability, 72 h; series mostly up to 46 µM. The gist of the method:
as §2

The next test concerns CASKI. As to the kind of experiment: Primary qHTS to identify gynecologic anti-cancer compounds using libraries of approved drugs and bioactive compounds (AID 1345084). Also: nearly all actives have a fitted effect of over 55% in size. Particulars: Gynecologic cancer cell panel viability, ATPlite luminescence, 48 h; series mostly up to 57.5 µM. In outline:
(§3)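 ATP-based viability (ATPlite), 1,000 cells/well, 16 h pre-incubation, 48 h compound at 37 C, 5% CO2, 15 min RT before read.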
A general note: Quantitative high-throughput screening tests each substance at several concentrations.

Another test has as its system Es-2. Described as above. The note with it: Gynecologic cancer cell panel viability, ATPlite luminescence, 48 h; series mostly up to 57.5 µM. In outline: as §3
Test [5] concerns Hek293T. The test is described as above. Particulars: Gynecologic cancer cell panel viability, ATPlite luminescence, 48 h, control line for the selectivity index; series mostly up to 57.5 µM. The gist of the method: as §3
A further test deals with OV90. The description is as above. The note with it: Gynecologic cancer cell panel viability, ATPlite luminescence, 48 h; series mostly up to 57.5 µM. The gist of the method: as §3
Test [6] deals with HEK293T. Briefly: qHTS assay to identify novel small-molecules to repurpose for Merkel cell carcinoma treatment (AID 1296009). Also: nearly all actives have a fitted effect of over 60% in size. Also: potency is read from the fitted curve at half-maximal effect. Particulars: MCC and control cell lines, CellTiter-Glo viability, 72 h; at 44.8 µM (top of the series) unless noted. The gist of the method: as §2
The next test has as its system C33A. As to the kind of experiment: Primary qHTS to identify gynecologic anti-cancer compounds using libraries of approved drugs and bioactive compounds (AID 1345084). Also: nearly all actives have a fitted effect of over 55% in size. The note with it: Gynecologic cancer cell panel viability, ATPlite luminescence, 48 h; series mostly up to 57.5 µM. The gist of the method:
as §3

Another test relates to CAOV3. The description is as above. The note with it: Gynecologic cancer cell panel viability, ATPlite luminescence, 48 h; series mostly up to 57.5 µM. The gist of the method:
as §3

A further test relates to HeLa. Described as above. Particulars: Gynecologic cancer cell panel viability, ATPlite luminescence, 48 h; series mostly up to 57.5 µM. In outline: as §3
The subject of the next test is JEG-3. Described as above. The note with it: Gynecologic cancer cell panel viability, ATPlite luminescence, 48 h; series mostly up to 57.5 µM. The gist of the method:
as §3
% is scaled to controls: 0 for no effect and ±100 for the full control effect.

In the case of `Nc1nc(NCCNc2ncc(-n3ccnc3)c(-c3ccc(Cl)cc3Cl)n2)ccc1[N+](=O)[O-]`, the molecule was called inactive with HaCat [1], in the test on KB-3-1, in the test on NIH3T3 [2] and in the test on NIH3T3 [4]. In the test on KB-3-1, the Potency is 20.6 µM (active). Besides, the max response in the test with NIH3T3 [2] was 4.08%. In addition, the Potency result in the test with HACAT [3], in the test on MCC-13, in the test with MCC-26, in the test with MKL-1, in the test on MKL-2 and in the test with UISO was “inactive” in each case. Also, the Potency entry in the test on WaGa, in the test with CASKI, in the test on Es-2, in the test on Hek293T [5] and with OV90 was “inactive” in each case.
With `C1Cc2[nH]nc(-c3nn[nH]n3)c2C1`, the figures for the max response in the test with HaCat [1] and in the test on KB-3-1 were -5.07% and 5.58%, respectively. Further, the outcome in the test with HaCat [1], in the test with KB-3-1, in the test on NIH3T3 [2], in the test on HEK293T [6] and in the test on NIH3T3 [4] was inactive. Also, the Potency entry in the test on HACAT [3], in the test with MCC-13, in the test with MCC-26, in the test with MKL-1, with MKL-2 and in the test with UISO was “inactive” throughout. For the same molecule, the Potency result in the test on WaGa, in the test on C33A, with CAOV3, in the test with CASKI, in the test with Es-2 and in the test on HeLa was “inactive” throughout. For the same molecule, the Potency result in the test on Hek293T [5], in the test on JEG-3 and in the test on OV90 was “inactive” each time.
`Cc1coc2c1C(=O)C(=O)c1c-2ccc2c1CCCC2(C)C`: the max response in the test with HaCat [1] is -3.22%; in the test on KB-3-1 it was -4.98%; in the test on NIH3T3 [2], -27%. In addition, the result in the test on HaCat [1], in the test with NIH3T3 [2] and in the test with NIH3T3 [4] was inactive. Moreover, in the test with KB-3-1, the Potency is 16.4 µM (active). Also, the Potency entry in the test on HACAT [3], in the test with MCC-13, in the test on MKL-1, in the test with MKL-2, with UISO and with WaGa was “inactive” throughout. Further, the Potency entry with C33A, in the test with CASKI, in the test with Es-2 and in the test with Hek293T [5] was “inactive” throughout.
`CCCCCCCCCC(=O)N[C@@H](Cc1c[nH]c2ccccc12)C(=O)N[C@H](CC(N)=O)C(=O)N[C@@H](CC(=O)O)C(=O)N[C@@H]1C(=O)NCC(=O)N[C@@H](CCCN)C(=O)N[C@@H](CC(=O)O)C(=O)N[C@H](C)C(=O)N[C@@H](CC(=O)O)C(=O)NCC(=O)N[C@H](CO)C(=O)N[C@@H]([C@@H](C)CC(=O)O)C(=O)N[C@@H](CC(=O)c2ccccc2N)C(=O)O[C@@H]1C`: the results for the max response in the test with HaCat [1] and with NIH3T3 [2] were -26.3% and -13.2%, respectively. For the same molecule, the result with HaCat [1], in the test on KB-3-1, in the test on NIH3T3 [2], in the test with HEK293T [6] and with NIH3T3 [4] was inactive. The Potency result in the test with HACAT [3], in the test with MCC-13, in the test on MCC-26, in the test on MKL-1, with MKL-2 and in the test on UISO was “inactive” in each case. The Potency entry with WaGa, in the test on C33A, in the test on CASKI, with Es-2, with HeLa and in the test with Hek293T [5] was “inactive” each time. The Potency result in the test with JEG-3 and in the test with OV90 was “inactive” in each case.
`O=C(CCCCCCC(=O)Nc1ccc([C@H]2O[C@@H](CSc3nc(-c4ccccc4)c(-c4ccccc4)o3)C[C@@H](c3ccc(CO)cc3)O2)cc1)NO`: the Potency in the test on HaCat [1] is 20.9 µM (active); in the test on KB-3-1, 11.8 µM (active); with MCC-26, 23.5 µM (active); in the test on MKL-1 it was 8.33 µM (active); in the test with MKL-2, 8.33 µM (active); in the test on WaGa it was 7.43 µM (active). The result with HaCat [1] was inactive. Further, the max response in the test with NIH3T3 [2] was -17.5%. The Potency entry in the test on HACAT [3], with CAOV3, in the test on CASKI, in the test with Es-2, with HeLa and in the test on Hek293T [5] was “inactive” throughout.
